Several values for one entry are separate records, joined by “and”; a condition that tells them apart may be missing. Equal values may be shown once. ± gives the uncertainty stated by the source.
system: HEK293T-Rex ERSE-FLuc; assay: ERSE-FLuc reporter activation, triplicate confirmation, relative to 500 nM thapsigargin (% of thapsigargin); higher = stronger ATF6/ERSE reporter activation; conditions: 6.8 µM; 18 h; screen: confirmation
Method: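 HEK293T-Rex cells stably expressing the ERSE-firefly luciferase (BiP promoter, ATF6-preferring) or XBP1-splicing Renilla luciferase (IRE1/XBP1s) reporter, 1536-well plates, compound at 6.8 µM for 18 hr at 37 °C; luminescence read […] and expressed as % activation = 100*(compound - median DMSO)/(median 500 nM thapsigargin - median DMSO). Primary screen was single-pass; confirmation screen in triplicate (mean ± SD).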

| SMILES | ERSE-FLuc reporter activation |
| --- | --- |
| Nc1ccc2nc(-c3cc(Cl)c(N)c(Cl)c3)[nH]c2c1 | 35.6 ± 10 |
| CS(=O)(=O)c1ncc(Cl)c(C(=O)C(C#N)c2nc3ccccc3s2)n1 (configuration not stated) | 42.3 ± 12 |
| CC(=O)Oc1ccc(C(=O)OCc2ccc(Cl)cc2)cc1OC(C)=O | 35.9 ± 4.4 |
| CC(=Nc1ccc(O)cc1)c1sc2ccccc2c1O | 27.4 ± 4.2 |
| Cc1ccc(-c2csc(Nc3ccc(O)cc3)n2)cc1 | 26.7 ± 7.1 |
| O=C(COC(=O)c1cc(O)c(O)c(O)c1)Nc1ccc(Br)cc1F | 57.9 ± 11 |
| O=c1cc(-c2ccc(O)c(O)c2)oc2cc(O)cc(O)c12 | 46 and 36.9 |
| COC(=O)c1ccc(C(=O)Nc2ccccc2N)cc1 | 32.9 ± 4.2 |
| Oc1cccc(Nc2nc(-c3ccc(O)c(O)c3)cs2)c1 | 26.1 ± 6.7 |
| N#C/C(=C\c1ccc(O)c(O)c1)c1nc2ccccc2[nH]1 | 34.3 ± 1.3 |
| COc1ccc(/C=N/c2sc3c(c2C(N)=O)CCCC3)cc1 | 26.4 ± 4.8 |
| O=C(N/N=C/c1cccc(O)c1O)c1ccccn1 | 37.9 ± 9.1 |
| COC(=O)c1ccc2c(COC(C)=O)c(OC(C)=O)ccc2c1COC(C)=O | 113 ± 10 |
| COc1cccc(C(=O)Nc2sc3c(c2C#N)CC(C)CC3)c1 (configuration not stated) | 28 ± 5.5 |
| Nc1c(C(=O)Nc2ccccc2)sc2nc3c(cc12)CCCCC3 | 35.6 ± 5.3 |
| Oc1ccc(-c2cnc3c(Nc4ccc5[nH]ccc5c4)nccn23)cc1 | 35.7 ± 5.6 |
| NC(=O)c1c(NC(=O)/C=C/c2ccccc2)sc2c1CCCCC2 | 28.9 ± 2.4 |
| O=C(NCCc1ccccc1)c1cc(-c2cccs2)on1 | 34.5 ± 3.6 |
| Cn1c(-c2cccc(Cl)c2)cnc1NC(=O)c1ccccc1 | 25.6 ± 3.7 |

| SMILES | ERSE-FLuc reporter activation |
| --- | --- |
| OCCNc1nc(Nc2ccc(Cl)c(Cl)c2)nc2ccccc12 | 87.6 ± 9.4 |
| c1ccc2cc(-c3cnnc(N4CCOCC4)n3)ccc2c1 | 29 ± 8.7 |
| O=C(NC1CCCC1)c1cc(-c2cccs2)on1 | 25.7 ± 2.1 |
| CCc1cc2c(=O)c(-c3ccc4c(c3)OCCO4)coc2cc1OC | 34.7 ± 3.1 |
| CC(C)c1ccc(NC(=O)/C=C/c2ccco2)cc1 | 26.6 ± 5.9 |
| Nc1ccc2nc(-c3ccccn3)[nH]c2c1 | 26.8 ± 9.3 |
| CC(=O)Oc1cc(N2CCOCC2)c(OC(C)=O)c2c1C(=O)c1ccccc1C2=O | 45 ± 8 |
| CCN(CC)c1ccc2cc(-c3nc4ccccc4n3C)c(=O)oc2c1 | 34.2 ± 4.2 |
| CCCCNc1ncnc2c1cnn2-c1ccc(Cl)cc1 | 30.3 ± 4.6 |
| O=[N+]([O-])c1ccc(N/N=C/c2ccccc2O)cc1 | 20.7 ± 2.3 |
| N#C/C(=C/c1ccc(O)c(O)c1)c1nc2ccccc2s1 | 51.2 ± 8.1 |
| COc1ccc(/C=C/c2nc3cc([N+](=O)[O-])ccc3s2)cc1O | 25.5 ± 3.9 |
| COc1ccc(CCNC(=O)c2cccc(-c3ccc(N4CCOCC4)nc3)c2)cc1 | 48.7 ± 4.2 |
| O=C1N/C(=C/c2ccc(O)cc2)C(=O)N1c1ccccc1 | 66.4 ± 15 |
| COc1cccc(-c2cc(C(=O)Nc3cc(C)ccc3O)no2)c1 | 43.9 ± 11 |
| Oc1ccc(-c2csc(-c3ccccc3)n2)cc1O | 61.5 ± 5.1 |
| O=C1N/C(=C/c2ccc(O)cc2)C(=O)N1Cc1ccc(Br)cc1 | 37.1 ± 3.6 |
| O=C1/C(=C/c2ccc(O)c(O)c2)Oc2cc(O)ccc21 | 26.9 ± 5.9 |

— the supplement of paper PMC4954754
